Measured values: the supplement of paper PMC10849652
About 7,900 targets were measured; listed, in parts, are those with a hit and a random draw of the rest. About 0.6% of all pairs of compound and target were hits.

What was measured:
Experiment in all cases: log2 fold change, soluble protein after heating vs DMSO (PISA); higher = thermal stabilisation; K562 cells, 10 uM, 30 min; active = over 0.2 and 3.5 SD of the protein, either way, in both replicates (recomputed)
[1] = compound: CC[C@@H]1C(=O)N(C)c2cnc(Nc3ccc(C(=O)NC4CCN(C)CC4)cc3OC)nc2N1C1CCCC1
Summary of the method: (§1)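 Thermal stability values are relative to control samples and come from duplicates. They are expressed as log2 fold changes. For measurement, K562 cells (2×10^6 cells/mL) received 10 μM compound for 30 min, and aliquots were heated for 3 min over 48°C-58°C, pooled, and extracted at 4°C in PBS with 0.5% NP-40. Soluble protein, the supernatant after 21,000xg for 90 min, was quantified by TMTpro 16plex LC-MS/MS with equalised channel sums.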

[2] = compound: CC[C@@H]1C(=O)N(C)c2cnc(Nc3ccc(C(=O)N[C@H]4CC[C@H](N5CCN(CC6CC6)CC5)CC4)cc3OC)nc2N1C(C)C [volasertib]
Summary of the method: as §1

[3] = compound: CC[C@H](C)N1C=C(C2=C(C=C(C=C21)C3=CN=C(C=C3)N4CCNCC4)C(=O)NCC5=C(C=C(NC5=O)C)C)C
Summary of the method: as §1

[4] = compound: CC[C@H](C)[C@@H](C(=O)N[C@@H]([C@@H](C)O)C(=O)N[C@@H](CC(C)C)C(=O)[C@]1(CO1)C)NC(=O)[C@H]([C@@H](C)CC)N(C)C(=O)C [epoxomicin]
Summary of the method: as §1

[5] = compound: CCn1c(C(=O)N(C2CC2)C2CC2)cc2c3c(ncn3C)c(Nc3cc(C)n(C)n3)nc21
Summary of the method: as §1

[6] = compound: CCn1cc(-c2ccnc3[nH]c(-c4cccc(CN(C)C)c4)cc23)c(-c2ccc(NC(=O)N(C)C)cc2)n1
Summary of the method: as §1

[7] = compound: CN(C)CC(=O)Nc1ccc2[nH]c(=O)c3ccccc3c2c1
Summary of the method: as §1

[8] = compound: CN(CCOC1=CC=C(C=C1)C[C@H]2C(=O)NC(=O)S2)C3=CC=CC=N3 (racemic) [rosiglitazone]
Summary of the method: as §1

[9] = compound: CN1C2=C(C3=C1C(=O)N(N=C3)CC4=CC(=CC=C4)N)SC(=C2)S(=O)C
Summary of the method: as §1

[10] = compound: CN1CCC(CNc2ccc3ncc(-c4cccc(OC(F)(F)F)c4)n3n2)CC1
Summary of the method: as §1

[11] = compound: CN1CCN(CCOc2cc(OC3CCOCC3)c3c(Nc4c(Cl)ccc5c4OCO5)ncnc3c2)CC1 [saracatinib]
Summary of the method: as §1

[12] = compound: CN1CCN(c2nc(C3=C(c4c[nH]c5ccccc45)C(=O)NC3=O)c3ccccc3n2)CC1 [sotrastaurin]
Summary of the method: as §1

[13] = compound: CN1CC[C@H](c2c(O)cc(O)c3c(=O)cc(-c4ccccc4Cl)oc23)[C@H](O)C1 [alvocidib]
Summary of the method: as §1

[14] = compound: CN1CCc2c(c3ccccc3n2Cc2ccc(C(=O)NO)cc2)C1 [Tubastatin A]
Summary of the method: as §1

[15] = compound: CNC(=O)C1=CC=CC=C1NC2=NC(=NC=C2Cl)NC3=C(C=C(C=C3)N4CCOCC4)OC
Summary of the method: as §1

[16] = compound: CNC(=O)c1ccc(Nc2ncc(C(F)(F)F)c(NCc3nccnc3N(C)S(C)(=O)=O)n2)cc1 [defactinib]
Summary of the method: as §1

[17] = compound: CNCc1ccc(-c2[nH]c3cc(F)cc4c3c2CCNC4=O)cc1 [rucaparib]
Summary of the method: as §1

[18] = compound: CNc1nc(-c2ccc3c(N)n[nH]c3c2)cc(N2C[C@@H](C(=O)NC3CCCCC3)CC[C@H]2C)n1
Summary of the method: as §1

[19] = compound: COC(=O)N[C@@H](C)CNc1nccc(-c2cn(C(C)C)nc2-c2cc(Cl)cc(NS(C)(=O)=O)c2F)n1 [encorafenib]
Summary of the method: as §1

[20] = compound: COC(=O)[C@H](CCSC)NC(=O)C1=C(C=C(C=C1)NC[C@H](CS)N)C2=CC=CC=C2
Summary of the method: as §1

Measured: log2 fold change

CYBA (UniProt P13498)
Chain of UniProt P13498 (P13498 whole entry, looked up): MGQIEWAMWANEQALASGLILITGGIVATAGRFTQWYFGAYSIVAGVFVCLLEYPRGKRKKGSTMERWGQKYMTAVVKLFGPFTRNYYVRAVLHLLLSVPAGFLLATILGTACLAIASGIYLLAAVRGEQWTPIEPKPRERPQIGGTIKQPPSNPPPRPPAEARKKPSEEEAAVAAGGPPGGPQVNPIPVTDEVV
inactive: [1] -0.091 | [2] -0.125 | [3] -0.026 | [4] 0.037 | [5] 0.047 | [6] 0.074 | [7] -0.02 | [8] 0.058 | [9] -0.064 | [10] -0.04 | [11] 0.067 | [12] 0.033 | [13] -0.031 | [14] -0.02 | [15] 0.01 | [16] 0.014 | [17] -0.035 | [18] -0.013 | [19] 0.031 | [20] 0.008

DAXX (UniProt Q9UER7)
inactive: [1] 0.018 | [2] -0.006 | [3] 0.204 | [5] -0.111 | [6] -0.102 | [7] -0.077 | [8] 0.047 | [9] -0.093 | [10] 0.027 | [11] -0.001 | [12] -0.078 | [13] 0 | [14] 0.122 | [15] -0.142 | [16] 0.005 | [17] 0.048 | [18] 0.018 | [19] -0.097 | [20] 0.109

EIF4E2 (UniProt O60573)
Chain of UniProt O60573 (O60573 whole entry, looked up): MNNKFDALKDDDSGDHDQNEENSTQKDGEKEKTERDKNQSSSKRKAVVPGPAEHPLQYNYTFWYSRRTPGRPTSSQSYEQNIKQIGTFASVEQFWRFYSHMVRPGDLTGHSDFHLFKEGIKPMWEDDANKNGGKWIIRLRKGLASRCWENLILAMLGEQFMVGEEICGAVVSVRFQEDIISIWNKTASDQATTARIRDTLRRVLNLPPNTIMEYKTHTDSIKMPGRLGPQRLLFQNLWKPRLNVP
active: [2] -0.381
inactive: [1] -0.202 | [3] 0.124 | [4] 0.018 | [5] -0.053 | [7] 0.063 | [8] 0.035 | [9] -0.034 | [11] -0.229 | [12] -0.288 | [13] -0.052 | [14] 0.07 | [15] -0.026 | [16] -0.001 | [17] 0.126 | [18] 0.008 | [19] -0.013 | [20] -0.013

ELAC1 (UniProt Q9H777)
Chain of UniProt Q9H777 (Q9H777 whole entry, looked up): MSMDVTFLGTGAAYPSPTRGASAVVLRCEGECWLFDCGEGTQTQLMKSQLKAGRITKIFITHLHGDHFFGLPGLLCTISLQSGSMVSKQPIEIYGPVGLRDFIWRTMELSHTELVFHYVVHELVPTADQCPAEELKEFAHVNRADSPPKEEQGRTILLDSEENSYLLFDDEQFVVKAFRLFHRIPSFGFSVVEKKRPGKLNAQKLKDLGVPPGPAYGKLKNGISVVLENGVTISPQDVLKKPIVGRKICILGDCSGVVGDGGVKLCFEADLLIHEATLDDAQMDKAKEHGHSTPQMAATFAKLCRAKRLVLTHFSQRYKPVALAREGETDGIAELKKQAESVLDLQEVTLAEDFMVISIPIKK
active: [6] -0.488
inactive: [1] -0.067 | [2] 0.055 | [3] 0.046 | [4] -0.002 | [5] -0.073 | [7] 0 | [9] 0.079 | [10] -0.227 | [11] 0.094 | [12] 0.006 | [13] 0.051 | [15] -0.056 | [16] -0.031 | [17] 0.153 | [18] 0.049 | [19] 0.063 | [20] 0.022

FAM118A (UniProt Q9NWS6)
active: [1] -0.812
inactive: [2] -0.54 | [3] 0.136 | [4] 0.118 | [6] -0.075 | [7] 0.222 | [8] -0.02 | [9] -0.007 | [10] -0.142 | [11] -0.138 | [12] -0.135 | [13] -0.168 | [14] 0.029 | [16] -0.179 | [17] 0.29 | [18] 0.068 | [19] -0.172 | [20] -0.079

FAM241A (UniProt Q8N8J7)
Chain of UniProt Q8N8J7 (Q8N8J7 whole entry, looked up): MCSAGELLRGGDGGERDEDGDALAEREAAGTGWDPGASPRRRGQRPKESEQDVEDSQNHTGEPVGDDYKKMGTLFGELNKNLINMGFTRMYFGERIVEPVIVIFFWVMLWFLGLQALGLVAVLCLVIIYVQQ
active: [12] -0.632
inactive: [1] -0.026 | [2] 0.007 | [3] -0.002 | [5] 0.057 | [6] 0.037 | [7] -0.093 | [8] 0.011 | [9] 0.059 | [10] 0.08 | [11] -0.012 | [13] -0.046 | [14] -0.035 | [15] 0.042 | [16] 0.013 | [17] 0.006 | [18] -0.003 | [19] -0.009 | [20] 0.03

ECH1 (UniProt Q13011)
Chain of UniProt Q13011 (Q13011 whole entry, looked up): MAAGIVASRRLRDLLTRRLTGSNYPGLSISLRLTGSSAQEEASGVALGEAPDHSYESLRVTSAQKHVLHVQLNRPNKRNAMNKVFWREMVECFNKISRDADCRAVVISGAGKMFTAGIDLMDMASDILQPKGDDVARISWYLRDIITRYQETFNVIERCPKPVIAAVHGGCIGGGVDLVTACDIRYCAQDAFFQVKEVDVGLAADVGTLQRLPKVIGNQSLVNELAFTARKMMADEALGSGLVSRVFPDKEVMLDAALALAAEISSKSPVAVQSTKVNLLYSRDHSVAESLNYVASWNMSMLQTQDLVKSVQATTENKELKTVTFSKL
active: [10] 0.694 | [12] 0.727 | [14] 0.519
inactive: [1] 0.019 | [2] 0.276 | [3] 0.024 | [4] 0.036 | [5] -0.032 | [6] -0.021 | [7] 0.023 | [8] 0.052 | [9] -0.041 | [11] -0.037 | [13] 0.053 | [15] 0.122 | [16] -0.023 | [17] -0.012 | [18] -0.031 | [19] -0.035 | [20] -0.024

DENND10 (UniProt Q8TCE6)
inactive: [1] -0.041 | [2] -0.241 | [3] 0.121 | [4] -0.041 | [5] -0.048 | [7] 0.076 | [8] 0.007 | [9] -0.031 | [11] 0.035 | [12] 0.015 | [13] 0 | [14] 0.007 | [15] -0.039 | [16] -0.058 | [17] -0.065 | [18] -0.035 | [19] 0.008 | [20] -0.048

FAM193B (UniProt Q96PV7)
inactive: [1] 0.126 | [2] 0.092 | [4] -0.033 | [7] -0.442 | [8] 0.027 | [9] 0.247 | [11] -0.289 | [12] 0.06 | [13] -0.32 | [14] -0.007 | [16] 0.231 | [17] 0.19 | [18] 0.096 | [19] 0.162 | [20] 0.044

EXOSC10 (UniProt Q01780)
Chain of UniProt Q01780 (Q01780 whole entry, looked up): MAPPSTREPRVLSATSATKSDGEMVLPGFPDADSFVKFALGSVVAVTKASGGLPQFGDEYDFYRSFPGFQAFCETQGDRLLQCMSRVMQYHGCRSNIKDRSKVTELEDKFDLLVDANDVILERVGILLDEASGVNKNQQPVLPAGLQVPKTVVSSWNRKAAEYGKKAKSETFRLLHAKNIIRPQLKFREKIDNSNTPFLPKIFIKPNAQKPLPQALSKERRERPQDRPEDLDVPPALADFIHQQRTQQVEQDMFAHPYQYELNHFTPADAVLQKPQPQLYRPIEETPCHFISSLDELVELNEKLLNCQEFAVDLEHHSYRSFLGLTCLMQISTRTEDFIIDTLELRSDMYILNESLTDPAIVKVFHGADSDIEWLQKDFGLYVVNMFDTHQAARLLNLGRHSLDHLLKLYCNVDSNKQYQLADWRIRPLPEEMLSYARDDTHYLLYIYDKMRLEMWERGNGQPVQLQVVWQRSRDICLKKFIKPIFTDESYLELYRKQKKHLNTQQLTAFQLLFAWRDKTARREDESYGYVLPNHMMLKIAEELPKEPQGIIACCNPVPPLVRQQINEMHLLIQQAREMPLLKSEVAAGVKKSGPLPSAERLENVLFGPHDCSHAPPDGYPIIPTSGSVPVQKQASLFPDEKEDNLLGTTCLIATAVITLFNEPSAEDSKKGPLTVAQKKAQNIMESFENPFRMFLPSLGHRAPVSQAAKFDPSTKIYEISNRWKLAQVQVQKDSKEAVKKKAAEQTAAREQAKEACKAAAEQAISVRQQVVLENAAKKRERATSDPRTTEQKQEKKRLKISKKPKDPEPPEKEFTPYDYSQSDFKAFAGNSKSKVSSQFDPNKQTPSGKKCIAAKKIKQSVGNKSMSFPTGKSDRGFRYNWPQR
inactive: [1] -0.048 | [2] 0.087 | [4] -0.098 | [5] -0.098 | [6] -0.222 | [7] -0.169 | [8] -0.145 | [9] 0.029 | [10] -0.003 | [11] -0.091 | [12] 0.199 | [13] 0.092 | [14] 0.143 | [15] -0.073 | [16] 0.015 | [17] 0.101 | [18] 0.022 | [19] -0.327 | [20] 0.123

EIF2AK3 (UniProt Q9NZJ5)
Chain of UniProt Q9NZJ5 (Q9NZJ5 whole entry, looked up): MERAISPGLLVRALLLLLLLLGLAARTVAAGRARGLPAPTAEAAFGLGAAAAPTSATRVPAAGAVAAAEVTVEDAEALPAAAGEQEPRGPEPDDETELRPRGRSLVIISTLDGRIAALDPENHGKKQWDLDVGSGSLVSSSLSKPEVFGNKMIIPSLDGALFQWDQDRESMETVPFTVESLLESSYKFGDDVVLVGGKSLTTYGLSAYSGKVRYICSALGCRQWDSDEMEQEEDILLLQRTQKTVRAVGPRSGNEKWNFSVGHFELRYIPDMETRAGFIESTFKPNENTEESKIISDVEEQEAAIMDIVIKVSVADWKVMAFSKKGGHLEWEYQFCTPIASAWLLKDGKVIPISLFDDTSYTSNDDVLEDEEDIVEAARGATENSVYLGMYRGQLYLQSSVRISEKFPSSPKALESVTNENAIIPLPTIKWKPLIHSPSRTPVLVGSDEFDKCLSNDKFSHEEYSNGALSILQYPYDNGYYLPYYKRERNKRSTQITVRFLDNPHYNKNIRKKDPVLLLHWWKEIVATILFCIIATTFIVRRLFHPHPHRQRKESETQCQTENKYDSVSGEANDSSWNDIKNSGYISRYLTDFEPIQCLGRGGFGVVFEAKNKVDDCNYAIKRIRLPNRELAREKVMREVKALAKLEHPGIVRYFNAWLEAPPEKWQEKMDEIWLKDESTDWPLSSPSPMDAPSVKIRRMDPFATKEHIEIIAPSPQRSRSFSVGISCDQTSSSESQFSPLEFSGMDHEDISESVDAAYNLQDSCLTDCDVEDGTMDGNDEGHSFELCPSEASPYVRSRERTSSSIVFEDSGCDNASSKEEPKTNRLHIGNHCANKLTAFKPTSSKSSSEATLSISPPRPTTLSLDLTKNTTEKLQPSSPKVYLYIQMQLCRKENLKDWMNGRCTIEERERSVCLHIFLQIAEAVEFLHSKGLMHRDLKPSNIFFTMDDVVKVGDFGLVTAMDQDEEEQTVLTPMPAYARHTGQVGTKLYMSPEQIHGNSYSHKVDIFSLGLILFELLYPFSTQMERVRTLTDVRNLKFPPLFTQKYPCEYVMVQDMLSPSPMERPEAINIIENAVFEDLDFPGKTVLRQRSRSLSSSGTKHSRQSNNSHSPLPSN
inactive: [1] 0.322 | [2] -0.114 | [3] 0.357 | [4] 0.033 | [5] -0.295 | [6] 0.106 | [8] -0.308 | [9] 0.14 | [10] -0.017 | [11] -0.019 | [13] 0.045 | [14] 0.039 | [15] 0.183 | [17] -0.125 | [18] 0.082 | [19] -0.216

EXOC4 (UniProt Q96A65)
Chain of UniProt Q96A65 (Q96A65 whole entry, looked up): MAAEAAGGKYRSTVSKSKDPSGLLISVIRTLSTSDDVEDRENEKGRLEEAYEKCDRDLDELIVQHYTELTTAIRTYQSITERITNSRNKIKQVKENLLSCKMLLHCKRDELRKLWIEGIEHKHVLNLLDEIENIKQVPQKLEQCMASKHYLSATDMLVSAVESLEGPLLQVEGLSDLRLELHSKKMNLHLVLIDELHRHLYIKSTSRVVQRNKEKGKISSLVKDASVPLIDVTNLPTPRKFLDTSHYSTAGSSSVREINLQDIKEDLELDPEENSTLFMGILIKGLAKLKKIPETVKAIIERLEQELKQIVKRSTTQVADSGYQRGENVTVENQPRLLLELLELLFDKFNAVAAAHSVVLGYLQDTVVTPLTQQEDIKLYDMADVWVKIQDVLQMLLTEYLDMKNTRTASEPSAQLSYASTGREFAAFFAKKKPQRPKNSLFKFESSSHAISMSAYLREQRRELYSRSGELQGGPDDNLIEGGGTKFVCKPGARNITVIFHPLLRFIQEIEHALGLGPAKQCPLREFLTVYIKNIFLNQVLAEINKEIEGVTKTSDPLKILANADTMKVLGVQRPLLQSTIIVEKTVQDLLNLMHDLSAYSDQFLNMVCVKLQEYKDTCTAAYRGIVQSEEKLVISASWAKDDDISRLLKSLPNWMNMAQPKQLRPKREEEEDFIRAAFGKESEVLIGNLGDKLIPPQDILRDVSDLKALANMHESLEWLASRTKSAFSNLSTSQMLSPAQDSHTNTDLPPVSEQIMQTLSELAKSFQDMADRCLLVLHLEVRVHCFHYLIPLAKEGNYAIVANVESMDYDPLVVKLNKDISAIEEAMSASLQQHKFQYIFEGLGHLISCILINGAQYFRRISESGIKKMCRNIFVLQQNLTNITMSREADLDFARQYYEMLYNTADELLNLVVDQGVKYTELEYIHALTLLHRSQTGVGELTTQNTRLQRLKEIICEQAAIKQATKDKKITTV
inactive: [1] -0.145 | [3] 0.095 | [4] 0.005 | [5] -0.129 | [6] 0.021 | [7] 0.061 | [8] 0.021 | [9] 0.103 | [10] -0.243 | [11] -0.013 | [12] -0.224 | [13] -0.131 | [14] 0.058 | [15] -0.04 | [16] -0.049 | [17] 0.183 | [18] 0.015 | [19] 0.14 | [20] 0.01
active: [2] -0.606

DCAF16 (UniProt Q9NXF7)
Chain of UniProt Q9NXF7 (Q9NXF7 whole entry, looked up): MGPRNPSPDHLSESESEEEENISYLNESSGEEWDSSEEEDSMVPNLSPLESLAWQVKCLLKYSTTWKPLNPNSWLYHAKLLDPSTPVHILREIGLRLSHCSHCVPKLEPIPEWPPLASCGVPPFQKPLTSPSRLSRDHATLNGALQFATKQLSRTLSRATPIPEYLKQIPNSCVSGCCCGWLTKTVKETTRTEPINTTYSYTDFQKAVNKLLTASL
inactive: [1] -0.164 | [3] 0.06 | [4] 0.032 | [5] -0.026 | [6] -0.205 | [7] 0.073 | [8] 0.055 | [9] -0.052 | [10] 0.03 | [11] -0.052 | [12] -0.036 | [13] -0.082 | [14] -0.006 | [15] 0.084 | [16] -0.054 | [17] 0.033 | [18] -0.05 | [19] 0.004 | [20] -0.041
active: [2] -0.532

DSN1 (UniProt Q9H410)
active: [2] -0.418
inactive: [1] -0.218 | [3] -0.034 | [4] -0.004 | [5] -0.107 | [7] 0.007 | [8] -0.086 | [9] -0.008 | [11] 0.032 | [12] -0.042 | [13] -0.164 | [14] 0.082 | [15] -0.031 | [16] -0.146 | [17] 0.076 | [18] 0.016 | [19] 0.02 | [20] 0.029

DNAJC24 (UniProt Q6P3W2)
Chain of UniProt Q6P3W2 (Q6P3W2 whole entry, looked up): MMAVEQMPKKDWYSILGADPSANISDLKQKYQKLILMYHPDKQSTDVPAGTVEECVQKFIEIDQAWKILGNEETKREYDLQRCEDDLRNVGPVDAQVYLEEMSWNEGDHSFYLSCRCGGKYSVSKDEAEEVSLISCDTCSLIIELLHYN
inactive: [1] -0.318 | [2] -0.244 | [3] 0.029 | [4] 0.034 | [5] 0.049 | [7] -0.027 | [8] -0.01 | [9] -0.284 | [11] 0.185 | [12] -0.081 | [13] -0.038 | [14] -0.094 | [15] -0.033 | [16] 0.116 | [17] 0.059 | [19] 0.038 | [20] 0.099
active: [18] -0.351

FAM207A (UniProt Q9NSI2)
Chain of UniProt Q9NSI2 (Q9NSI2 whole entry, looked up): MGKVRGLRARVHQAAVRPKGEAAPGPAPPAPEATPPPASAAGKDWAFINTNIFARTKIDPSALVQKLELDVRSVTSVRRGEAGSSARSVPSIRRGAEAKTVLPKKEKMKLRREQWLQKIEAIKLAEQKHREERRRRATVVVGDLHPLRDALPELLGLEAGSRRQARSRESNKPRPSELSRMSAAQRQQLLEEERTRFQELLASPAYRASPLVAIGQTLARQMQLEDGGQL
inactive: [1] -0.085 | [2] -0.165 | [3] 0.044 | [4] -0.024 | [5] 0.025 | [6] 0.023 | [7] 0.05 | [8] 0.146 | [9] 0.168 | [11] 0.005 | [12] -0.115 | [14] 0.106 | [15] 0.028 | [16] 0 | [17] 0.064 | [18] 0.007 | [19] 0.149 | [20] 0.031
active: [10] 0.418

DNAH10 (UniProt Q8IVF4)
inactive: [1] 0.066 | [3] -0.146 | [4] 0.072 | [5] -0.17 | [6] -0.183 | [7] -0.008 | [8] 0.031 | [9] 0 | [10] 0.006 | [11] -0.067 | [12] -0.06 | [13] 0.028 | [14] 0.191 | [15] -0.157 | [16] 0.004 | [17] -0.044 | [18] 0.062 | [19] -0.06 | [20] -0.013
